# Measurements taken from the supplement of paper PMC9694430.
# Structures can show the parent of a compound that is named as a salt.
# Assays:
# Experiment in all cases: thermal shift delta Tm vs DMSO control; higher = stronger stabilization (binding)
# Conditions in all cases: 12.5 µM; protein concentration 2 µM
# LOC_OS01G57100-cb003 = system: LOC_OS01G57100-cb003
# Method in brief: (§1)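 Rice kinase domain constructs were expressed in E. coli, purified, and tested by differential scanning fluorimetry with compound added in DMSO. Each well of a 96-well plate held 19.5 μl of 2 μM kinase in 100 mM potassium phosphate pH 7.5, 150 mM NaCl, 10% glycerol and 5 × SYPRO Orange, and fluorescence was read from 25°C to 95°C at 0.05°C/s. The melting temperature shift is the mean of triplicates, taken against protein with DMSO alone after Boltzmann fitting.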
# LOC_OS01G60330-cb001 = system: LOC_OS01G60330-cb001
# Method in brief: as §1
# LOC_OS01G60700-cb002 = system: LOC_OS01G60700-cb002
# Method in brief: as §1
# LOC_OS01G63280-cb003 = system: LOC_OS01G63280-cb003
# Method in brief: as §1
# LOC_OS01G67340-cb003 = system: LOC_OS01G67340-cb003
# Method in brief: as §1
# LOC_OS01G70970-cb002 = system: LOC_OS01G70970-cb002
# Method in brief: as §1
# LOC_OS02G07810-cb001 = system: LOC_OS02G07810-cb001
# Method in brief: as §1
# LOC_OS02G08530-cb003 = system: LOC_OS02G08530-cb003
# Method in brief: as §1
# LOC_OS02G14120-cb001 = system: LOC_OS02G14120-cb001
# Method in brief: as §1
# LOC_OS02G17970-cb001 = system: LOC_OS02G17970-cb001
# Method in brief: as §1
# LOC_OS02G45750-cb003 = system: LOC_OS02G45750-cb003
# Method in brief: as §1
# LOC_OS02G54510-cb004 = system: LOC_OS02G54510-cb004
# Method in brief: as §1
# LOC_OS03G04050-cb001 = system: LOC_OS03G04050-cb001
# Method in brief: as §1
# LOC_OS03G12390-cb001 = system: LOC_OS03G12390-cb001
# Method in brief: as §1
# LOC_OS03G27990-cb004 = system: LOC_OS03G27990-cb004
# Method in brief: as §1
# LOC_OS03G50450-cb001 = system: LOC_OS03G50450-cb001
# Method in brief: as §1
# LOC_OS03G50810-cb003 = system: LOC_OS03G50810-cb003
# Method in brief: as §1
# LOC_OS04G35114-cb001 = system: LOC_OS04G35114-cb001
# Method in brief: as §1
# LOC_OS04G38480-cb003 = system: T1, LOC_OS04G38480-cb003
# T1 sequence (whole entry): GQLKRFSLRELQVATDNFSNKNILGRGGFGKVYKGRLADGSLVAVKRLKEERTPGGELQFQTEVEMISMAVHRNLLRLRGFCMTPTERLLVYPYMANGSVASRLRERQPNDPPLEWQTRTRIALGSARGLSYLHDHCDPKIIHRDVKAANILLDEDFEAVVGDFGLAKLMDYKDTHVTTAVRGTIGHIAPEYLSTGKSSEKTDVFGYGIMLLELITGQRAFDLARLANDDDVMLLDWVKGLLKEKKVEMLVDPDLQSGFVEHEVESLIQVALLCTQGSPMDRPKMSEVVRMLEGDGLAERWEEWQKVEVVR
# Method in brief: as §1
# LOC_OS04G41100-cb001 = system: T2, LOC_OS04G41100-cb001
# T2 sequence (whole entry): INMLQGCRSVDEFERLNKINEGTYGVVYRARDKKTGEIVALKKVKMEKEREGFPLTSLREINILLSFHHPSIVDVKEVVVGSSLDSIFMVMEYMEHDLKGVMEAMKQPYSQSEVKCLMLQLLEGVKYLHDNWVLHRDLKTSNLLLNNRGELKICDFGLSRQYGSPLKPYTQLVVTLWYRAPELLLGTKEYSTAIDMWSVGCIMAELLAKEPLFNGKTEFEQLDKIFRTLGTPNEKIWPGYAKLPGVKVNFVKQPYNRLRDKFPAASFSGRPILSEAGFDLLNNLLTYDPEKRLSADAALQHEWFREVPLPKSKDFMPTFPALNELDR
# Method in brief: as §1
SMILES,thermal shift delta Tm (LOC_OS01G57100-cb003) [°C],thermal shift delta Tm (LOC_OS01G60330-cb001) [°C],thermal shift delta Tm (LOC_OS01G60700-cb002) [°C],thermal shift delta Tm (LOC_OS01G63280-cb003) [°C],thermal shift delta Tm (LOC_OS01G67340-cb003) [°C],thermal shift delta Tm (LOC_OS01G70970-cb002) [°C],thermal shift delta Tm (LOC_OS02G07810-cb001) [°C],thermal shift delta Tm (LOC_OS02G08530-cb003) [°C],thermal shift delta Tm (LOC_OS02G14120-cb001) [°C],thermal shift delta Tm (LOC_OS02G17970-cb001) [°C],thermal shift delta Tm (LOC_OS02G45750-cb003) [°C],thermal shift delta Tm (LOC_OS02G54510-cb004) [°C],thermal shift delta Tm (LOC_OS03G04050-cb001) [°C],thermal shift delta Tm (LOC_OS03G12390-cb001) [°C],thermal shift delta Tm (LOC_OS03G27990-cb004) [°C],thermal shift delta Tm (LOC_OS03G50450-cb001) [°C],thermal shift delta Tm (LOC_OS03G50810-cb003) [°C],thermal shift delta Tm (LOC_OS04G35114-cb001) [°C],thermal shift delta Tm (LOC_OS04G38480-cb003) [°C],thermal shift delta Tm (LOC_OS04G41100-cb001) [°C]
CS(=O)(=O)CCNCc1ccc(-c2ccc3ncnc(Nc4ccc(OCc5cccc(F)c5)c(Cl)c4)c3c2)o1,0.92,1.06,1.49,0.35,-0.49,0.26,1.15,0.58,-0.53,0.69,-0.27,0.18,0.24,0.39,0.11,0.01,0.17,0.48,0.99,0.27
CO[C@H]1CC[C@H](N2C(=O)CNc3ncc(-c4ccc(C(C)(C)O)nc4)nc32)CC1,-0.57,0.72,0.21,-0.43,0.09,-0.05,-0.1,0.65,-1.04,-0.48,0.31,-0.17,0.09,-0.22,-0.29,0.22,0.18,-0.71,1.62,0.08
O=C(c1ccc(/C=C/c2n[nH]c3ccccc23)cc1)N1CCNCC1,1.7,11.6,0.48,0.98,4.9,6.89,0.73,4.1,7.17,0.42,14,0.61,0.27,6.79,6,4.25,4.42,8.77,2.61,0.96
CC(C)[C@H](CO)Nc1nc(Nc2cccc(Cl)c2)c2ncn(C(C)C)c2n1 [Purvalanol A],2.77,5.05,0.1,0.46,3.08,3.68,0.09,4.08,1.7,0.39,5.95,2.06,0.15,3.95,3.63,7.22,2.8,6.09,1.87,0.54
CN1CCN(c2ccc(OC(F)(F)F)c(Nc3ncc4c(n3)-c3c(c(C(N)=O)nn3CCO)CC4)c2)CC1,1.21,0.44,0.52,0.63,0.36,0.12,0.04,1.25,1.17,0.51,0.67,-0.01,0.33,1.65,-0.02,-0.04,0.54,1.58,-0.15,0.74
COc1ncc(-c2ccc3nccc(-c4ccnnc4)c3c2)cc1NS(=O)(=O)c1ccc(F)cc1F,2.01,0.36,1.17,0.66,1.24,0.34,1.43,0.74,0.78,1.75,1.38,0.45,0.9,0.76,0.69,1.26,1.09,2.35,1.39,0.74
C[C@H](NC(=O)c1c(N)nn2cccnc12)c1cc2cccc(C#Cc3cnn(C)c3)c2c(=O)n1-c1ccccc1,1.25,0.23,-0.49,0,0.21,0.36,-0.71,0.78,0.56,0.54,1.18,0.33,0.47,-0.11,0.46,0.63,0.32,0.21,1.13,0.04
CC(C)c1c2cc(-c3ccnc(NC4CCC(NC5CCOCC5)CC4)n3)ccc2nn1C (stereo not given),0.61,0.07,0.86,0.36,0.46,0.29,0.41,1.38,4.79,0.57,1.08,0.06,0.41,0.78,0.18,0.03,1.01,2.72,0.69,6.52
CNC(=O)c1nn(C)c2c1C(C)(C)Cc1cnc(Nc3ccc(N4CCN(C)CC4)cc3)nc1-2,1.59,0.33,0.69,-0.14,1.14,0.87,0.68,1.93,4.82,0.05,7.62,0.71,0.62,-0.14,1.08,0.91,4.16,7.06,1.96,0.65
O=C(Nc1cccc(Cl)c1)Nc1ncc(CCNc2ncnc3ccsc23)s1 [SNS-314 Mesylate],2.62,3.98,1.44,2.76,0.53,1.48,2.27,2.1,4.25,1.27,0.93,0.38,1.02,1.77,0.36,0.82,0.75,1.73,2.48,1.12
Fc1ccc2[nH]ccc2c1-c1nc(N2CCOCC2)c2sc(CN3CCN(CC4CC4)CC3)cc2n1,1.16,0.82,1.22,0.86,0.95,0.31,0.15,0.45,0.72,0.68,0,-0.03,0.21,0.01,0,-0.17,1.38,0.63,0.91,0.18
COC(=O)Nc1ccc(-c2nc(N3CCOCC3)c3cnn(C4CCN(C(=O)OC)CC4)c3n2)cc1,2.22,0.77,0.54,0.41,0.13,0.2,0.91,0.58,-0.24,0.43,0,-0.07,0.1,0.08,-0.05,0.08,0.17,0.06,0.81,0.47
CCCCNc1ncc2c(-c3ccc(CN4CCN(C)CC4)cc3)cn([C@H]3CC[C@H](O)CC3)c2n1,3.5,14.9,0.56,0.95,10.1,8.18,-0.25,5.26,12.2,-0.42,18.4,0.6,0.12,8.3,10.8,6.64,10.5,12.3,4.63,0.42
CCCCOc1c(C(=O)c2c(F)cc(C)cc2F)c[nH]c2nncc1-2,0.94,0.86,-0.01,0.42,1.31,0.23,0.81,0.56,1.75,0.7,0.73,0.14,0.23,2.18,0.03,-0.21,0.46,0.65,0.81,0.49
NC[C@@](O)(c1ccc(Cl)cc1)c1ccc(-c2cn[nH]c2)cc1,2.29,1.43,1.37,0.56,0.77,0.29,0.52,0.75,1.05,0.63,1.24,0.3,0.31,0.49,0.56,0.8,0.36,1.05,1.51,0.81
COc1cc(Nc2ncc(F)c(Nc3ccc4c(n3)NC(=O)C(C)(C)O4)n2)cc(OC)c1OC,4.83,4.41,0.57,0.28,0.45,2.5,0.41,4,12.4,0.45,6.19,4.62,0.45,9.67,2.62,10.5,5.15,2.97,4.12,0.74
C#Cc1cccc(Nc2ncnc3cc(OCCOC)c(OCCO)cc23)c1,0.15,0.3,0.24,-0.13,-0.22,0.5,1.32,1.16,4.33,-0.01,3.92,0.67,0.26,2.39,0.08,0.13,0.83,6.33,1.21,0.13
COc1cc(N2CCC(N3CCN(C)CC3)CC2)ccc1Nc1ncnc(Nc2ccccc2S(=O)(=O)C(C)C)n1,1.39,0.48,0.92,0.72,0.5,0.84,0.26,1.76,3.1,0.11,1.85,0.1,0.24,1.69,0.28,0.36,0.99,0.74,1.16,0.34
COc1cc2ncnc(Nc3ccc(F)c(Cl)c3)c2cc1NC(=O)/C=C/CN1CCCCC1,2.23,2.36,1.39,0.37,1.76,0.52,1.55,1.7,0.41,1.92,1.69,0.71,1.08,0.21,1.04,1.79,0.95,1.15,1.53,0.71
CN(C)C/C=C/C(=O)Nc1cc2c(Nc3ccc(F)c(Cl)c3)ncnc2cc1O[C@H]1CCOC1 [Afatinib (BIBW2992)],0.75,0.2,1,-0.22,-0.42,0.44,0.56,0.76,2.04,-0.15,0.69,-0.42,0.26,1.35,0.99,0.05,0.86,4.16,0.66,0.51
COc1cc2c(cc1OC)[C@@H]1C(=O)c3ccc4c(c3O[C@@H]1CO2)C=CC(C)(C)O4 [Deguelin],1.25,1.41,0.73,0.43,0.31,0.2,0.57,0.83,0.97,1.35,0.46,-0.02,0.25,-0.38,0.07,0.4,0.24,0.63,1.39,0.34
Cc1c(C(=O)Nc2ccc(Oc3ccnc4[nH]cc(-c5ccccc5)c34)c(F)c2)c(=O)n(-c2ccc(F)cc2)n1C,1.48,5.65,1.25,5.92,1.81,1.29,0.68,3.76,6.85,1.44,1.92,-0.32,0.37,1.39,0.47,0.52,1.79,5.04,3.56,1.06
CC(C)(C)c1ccc(S(=O)(=O)/C=C/C#N)cc1,3.12,-0.21,1.42,-3.74,0.12,-4.09,0.63,1.02,-0.46,5.71,-0.34,1.26,0.18,-0.99,-0.83,0.05,-1.59,-1.78,1.74,-0.39
